# The list is not random: actives were taken first. Their share in the collection is about 2.4%.
# Tau filament bind – binds recombinant human tau filaments; AID 596; P10636; 71,000 compounds, 2% hits; recombinant tau filaments, thioflavin S fluorescence, 15 h; filaments grown with octadecylsulfate alongside compound; Potency, µM (highest dose often 57.1 µM), inactives show at the highest dose activity change, negative = inhibition;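 further: on the % scale 0 is the no-effect control and ±100 the full control effect; actives lower thioflavin S fluorescence by blocking filaments or displacing dye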
#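 Assay mix: 1 uM His-tagged tau, 30 uM sodium octadecylsulfate, thioflavine S dye in HEPES/NaCl/DTT buffer. Compound is added prior to the inducer. Fluorescence after 15 h at 37 C.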
# ALOX15B inhib – inhibitors of human 15-lipoxygenase 2 (ALOX15B) | Potency, µM (titrated, usually from 57.1 µM), for inactives: at the top dose activity change, negative = inhibition, hits mostly inhibitors | O15296 | purified 15hLO-2, xylenol orange hydroperoxide absorbance | 110,000 compounds, 0.56% hits; further: on the % scale 0 is the no-effect control and ±100 the full control effect; nearly all actives have a fitted effect of over 60% in size
#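 Purified human 15hLO-2 (50 nM final) preincubated with compounds 15 min at room temperature in 25 mM Hepes pH 7.5, 0.01% Triton X-100, then 45 uM arachidonic acid added for 90 min; hydroperoxide detected via ferrous/xylenol orange, 573/405 nm absorbance ratio.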
# ALOX15 inhib – blocks human 15-lipoxygenase activity; 74,000 compounds, 1.4% hits; purified 15hLO-1, xylenol orange hydroperoxide absorbance; P16050; Potency, µM (titrated, usually from 57.1 µM), without a hit: at the top dose activity change, negative = inhibition, most hits filed as inhibitors; AID 887; further: on the % scale 0 is the no-effect control and ±100 the full control effect; nearly all actives have a fitted effect of over 55% in size
#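 40 nM 15hLO-1 + cpd, 15 min RT; start w/ 50 uM AA (final), 6 min RT; stop/detect w/ 200 uM XO + 300 uM Fe(II) in 50 mM H2SO4, 30 min; A573/A405. Buffer 25 mM Hepes pH 7.5, 0.01% Triton X-100. No-enzyme wells as negative control.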
# Hsp90 Hop PPI – changes Hsp90-Hop TPR2A binding signal, up or down; 71,000 compounds, 0.44% hits; AlphaScreen TPR2A-His6 binding biotin-Hsp90 C-terminal peptide; Potency, µM (highest dose often 57 µM), for inactives: top-dose activity change, negative = inhibition; AID 595; active means well fitted curve in either direction with a large enough effect; inconclusive means small, poorly fitted or top-dose-only effect, or another doubt; further: on the % scale 0 is the no-effect control and ±100 the full control effect
# Casp7 inh – blocks human caspase-7 allosterically or competitively; 75,000 compounds, 0.02% hits; recombinant caspase-7, Ac-DEVD-AFC fluorescence rate; Potency, µM (doses to about 57.5 µM), without a hit: at the highest dose activity change, negative = inhibition, usual class: inhibitors; active means well fitted inhibition curve with a large enough effect in the main read-out, with a control signal flat, not every such curve was filed as active; inconclusive means small, poorly fitted or top-dose-only effect, or a change in a side signal; further: % of control where 0% means no effect
# Caspase-1 inhib – blocks human caspase-1 allosterically or competitively; AID 900; 75,000 compounds, 0.03% hits; Potency, µM (series often up to 57.5 µM), for the others: at the highest dose activity change, negative = inhibition, actives largely listed as inhibitors; Caspase-1 enzyme, Ac-WEHD-AFC fluorogenic rate;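 further: plate controls were vehicle for no effect and no substrate for full effect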
# * hit, by the source's call; ? = inconclusive; · = not tested or not shown; ! = not active in a repeat; [ ] = remark or other dose. Unless noted, the call rests on the fitted dose curve; in most records, active means well fitted curve in the direction sought with a large enough effect; inconclusive means small, poorly fitted or top-dose-only effect, or another doubt; inactive means no such curve, though single readings can be large; an effect the other way counts as inactive or inconclusive. Potency means the concentration at half of the fitted maximal effect.
SMILES,Tau filament bind,ALOX15B inhib,ALOX15 inhib,Hsp90 Hop PPI,Casp7 inh,Caspase-1 inhib
Nc1c(OCC(=O)O)ccc2cc(S(=O)(=O)O)ccc12,5.4%[11.4 µM],-2.7%[11.4 µM],3.6%[11.4 µM],-5.3%[11 µM],-1.9%[11.5 µM],0.6%[11.5 µM]
Cc1cccc2c(C(=O)O)c3c(nc12)CCCCC3,·,0.3%,·,·,·,·
COC(=O)Nc1sc2c(c1C(N)=O)CCCCCC2,-20.4%,-6.6%,12.6µM*,-3.4%,0.6%,-1.9%
Cc1cc(NS(=O)(=O)c2ccc(NC(=O)Cc3cccs3)cc2)no1,19.1%,-5.3%,3.8%,-3.1%,-1.0%,0.6%
COc1cc(C)ccc1OCCOc1cc(C)ccc1Cl,·,15.8µM*,·,·,·,·
N#CC(=C1CCCC1)c1nc(-c2ccccc2O)cs1,12.6µM*,?,?,-12.7%,-0.7%,-4.5%
CCN1CCC2(CC1)C(C#N)=C(N)Oc1c2sc2nc(C)cc(C)c12,111.7%,6.4%,25.1µM*,-4.4%,?,?
Cc1cc(NC(=O)CSc2nnc(Cc3cccn3C)n2CCc2ccccc2)no1,12.8%,·,?,-12.6%,0.4%,0.1%
COc1ccc(C2=Nc3cccc4cccc(c34)N2)cc1,·,53.1%,·,·,·,·
COc1ccc(-c2csc(NCc3ccco3)n2)cc1C,12.6µM*,-16.3%,-29.4%,-23.0%,-4.5%,-4.1%
CC[n+]1ccc(C)c2cc(S(=O)C(F)(F)F)ccc21 (stereo not drawn),6.31µM*,7.7%,-2.8%,-6.5%,-2.6%,-2.2%
Cc1ccc(/C=C2\SC(=S)N(CCCC(=O)Nc3ccccn3)C2=O)cc1,·,20.7%,·,·,·,·
COC(=O)CSc1nc(-c2ccc(C)cc2)c2c(c1C#N)CCCC2,·,2.2%,·,·,·,·
CCCn1c(-c2ccc(F)cc2)nc2c(NC3CCN(Cc4ccccc4)CC3)nc(C)nc21,151.0%,54.8%,20µM*,-5.8%,-1.6%,1.1%
Cc1c(C(=O)Nc2ccc(N3CCOCC3)cc2)oc2ccccc12,25.1µM*,7.7%,-6.7%,-4.1%,-1.9%,-3.9%
COc1nc(C#N)nc(N(C)C)n1,12.6µM*,-1.1%,4.0%,-7.9%,0.6%,1.5%
COc1ccc(OC)c2c(=S)c3ccccc3[nH]c12,12.6µM*,-6.6%,10µM*,-16.1%,?,·
O=C(Cc1cc(=O)[nH]c(=O)[nH]1)N1CCC(Cc2ccccc2)CC1,25.1µM*,·,-8.0%,-7.9%,0.5%,-3.0%
COc1cc(C2C(C#N)=C(N)N(Nc3ccccc3)C3=C2C(=O)CC(C)(C)C3)ccc1OCc1cccc(F)c1 (stereo not drawn),·,-2.6%,·,·,·,·
O=C(O)c1cn[nH]c1-n1cnnn1,0.6%,-0.4%,-2.2%,25.1µM*,8.8%,2.5%
CC(C)(O)CCC(C)(C)O,8.5%,-1.3%,-2.5%,-1.2%,-0.2%,-2.6%
S=C([S-])NCCNC(=S)[S-].[Zn+2],14.9%,?,12.6µM*,15.8µM*,-9.9%,0.9%
Cc1cnc(CNc2ncnc3ccc(-c4ccc(C(=O)N(C)C)cc4)cc23)cn1,-6.1%,-0.1%,-18.9%,1.4%,-3.2%,-1.0%
COc1cc(C(=O)NCc2ccc3c(c2)OCO3)ccc1OCc1c(C)noc1C,141.6%,-12.5%,12.6µM*,0.7%,-2.1%,2.2%
Cc1cccc(N2CCN(C(=O)C3CCN(S(=O)(=O)c4cccc5nsnc45)CC3)CC2C)c1 (stereo not drawn),25.1µM*,8.6%[11.4 µM],-22.7%,-23.0%,-2.3%,-2.6%
SMILES,Tau filament bind,ALOX15B inhib,ALOX15 inhib,Hsp90 Hop PPI,Casp7 inh,Caspase-1 inhib
O=C(CCc1ccccc1)Nc1ccc(N2CCOCC2)cc1,15.8µM*,-8.2%,-6.6%,-3.6%,-1.3%,-0.8%
COCCNC(=O)CSc1nc2ccc(N3CCOCC3)cc2c(=O)n1CCc1ccccc1,-29.7%,-9.6%,-26.4%,-0.6%,-23.8%,?
c1csc(-c2nc3nc4ccccc4nc3n2Cc2ccc3c(c2)OCO3)c1,3.16µM*,-16.8%,-21.9%,29.0%,?,·
Cc1ccc(S(=O)(=O)/C(C#N)=C/c2c[nH]c3ccccc23)cc1,·,-6.3%,·,·,·,·
CC1=C(C(=O)Nc2ccccc2)C(c2ccc(C)o2)n2c(s/c(=C\c3ccco3)c2=O)=N1 (stereo not drawn),2.51µM*,-26.6%,-29.4%,-16.7%,-23.5%,-11.2%
CC(C)(C)C1CCc2onc(C(=O)NCc3ccc(F)cc3)c2C1 (stereo not drawn),6.9%,-5.2%,-14.5%,11.8%,-2.2%,-1.2%
Cc1nn2cc(-c3ccc(-c4ccccc4)cc3)nc2s1,-1.1%,-9.3%,3.2%,-2.5%,-1.0%,-0.8%
O=C1CC(N2CCN(C/C=C/c3ccccc3)CC2)C(=O)N1CCc1ccccc1 (stereo not drawn),-20.8%,24.1%,-12.9%,-1.6%,-2.1%,-3.9%
COc1ccc(NC(=O)CN2CCCCC2)cc1,-4.8%,6.8%[2.29 µM],-6.0%,-2.9%,-0.4%,2.3%
O=C(Nc1ccc(NC(=O)c2ccco2)nc1)c1cccnc1,5.9%,·,?,1.3%,-1.1%,-2.2%
Cc1cc2cc(CNC(=O)c3cccs3)ccc2n1C,25.1µM*,·,15.8µM*,-15.2%,-8.6%,-6.4%
COc1cc(C)cc2c(-c3c(O)cc(O)c4c3C[C@H](C)N[C@@H]4C)cc(-c3cc(-c4c(O)cc(O)c5c4C[C@H](C)N[C@@H]5C)c4cc(C)cc(OC)c4c3O)c(O)c12,3.98µM*,8.2%[11.4 µM],-18.4%[11.4 µM],-12.5%[11 µM],-2.8%[11.5 µM],-0.2%[11.5 µM]
Cc1cccc2sc(NC(=O)C3CCCO3)nc12 (stereo not drawn),-4.4%,·,-3.6%,0.8%,-1.5%,0.4%
O=C(O)C1Nc2c(O)cccc2C2C=CCC12 (stereo not drawn),12.6µM*,·,?,25.1µM*,-24.1%,?
Cc1ccc(-c2nc(-c3ccccc3)no2)c(Cl)c1,18.3%,2.5%,3.5%,25.1µM*,-1.2%,-1.4%
COCCNc1ncnc2ccc(-c3ccc(N(C)C)cc3)cc12,15.8µM*,39.4%,-9.6%,-10.2%,-1.2%,-1.7%
O=C1C2ON(c3ccccc3)C(c3cccnc3)C2C(=O)N1c1ccc(Cl)c(Cl)c1 (stereo not drawn),·,6.8%,·,·,·,·
Cc1csc(SCC(=O)N2CCCC2)n1,6.0%,1.2%,1.2%,-6.7%,1.8%,0.6%
CC(=O)N1CCC2(CC1)C(C#N)=C(N)Oc1c2sc2nc(C)cc(C)c12,13.8%,-10.4%,?,-4.7%,-1.3%,-3.9%
O=c1cc(-c2cc(O)c(O)c(O)c2)oc2cc(O)cc(O)c12,·,12.6µM*,2.51µM*,·,-9.4%,-4.0%
CCc1nc2oc3ccccc3c(=O)c2c(=O)n1Cc1ccccc1,1.6%,0.8%,12.7%,-1.9%,-1.5%,1.2%
CCOC(=O)CS(=O)(=O)c1nc(-c2ccccc2)cc(C(F)(F)F)n1,20µM*,-21.4%,-20.5%,-2.0%,-0.4%,-0.8%
COc1cc(O)c2c(=O)cc(-c3ccccc3)oc2c1,31.6µM*,2.5%,-2.8%[25.6 µM],-1.6%,-1.7%,-0.6%

# Source: PubChem (National Center for Advancing Translational Sciences (NCATS))
